Source: PubChem BioAssay
Compounds with a hit are over-represented: about 9.5% of the library has one in this group of screens.
Tau fibril FP = qHTS for Inhibitors of Tau Fibril Formation, Fluorescence Polarization | Microtubule-associated protein tau (Homo sapiens), P10636 | K18 P301L tau heparin fibrillization, Alexa594 FP, 6 h | Potency, µM (highest dose often 57.7 µM), actives largely listed as inhibitors | actives 0.39% (n = 280,000) | AID 1468, 2008; also: nearly all actives have a fitted effect of over 55% in size
Target sequence (P10636 561-689 P618L limits assumed): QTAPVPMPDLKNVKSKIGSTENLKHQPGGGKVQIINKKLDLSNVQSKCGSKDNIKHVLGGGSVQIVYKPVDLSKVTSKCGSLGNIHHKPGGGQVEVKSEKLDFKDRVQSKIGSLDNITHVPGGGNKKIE
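Read-out: fluorescence polarization of Alexa 594-labeled tau (0.24 uM), 555 nm excitation, 632 nm emission. Mixtures held 15 uM unlabeled K18 P301L, compound and 20 uM heparin, pH 7 acetate buffer, incubated 6 hr at 37 C.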
HPGD inh = qHTS Assay for Inhibitors of HPGD (15-Hydroxyprostaglandin Dehydrogenase) | Potency, µM, usual class: inhibitors | 15-hydroxyprostaglandin dehydrogenase [NAD(+)] (Homo sapiens), P15428 | actives 4.3% (n = 150,000) | purified HPGD, NADH fluorescence kinetic, PGE2 substrate; active = well fitted inhibition curve with a large enough effect, not every such curve was filed as active; inconclusive = small, poorly fitted or top-dose-only effect, or another doubt; inactive = no such curve, though single readings can be large or run the other way
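20 nM HPGD preincubated 15 min at room temperature with compound in 50 mM Tris-HCl pH 8, 0.01% Tween 20. Started with 1 mM NAD+ and 30 uM prostaglandin E2; NADH fluorescence (360/450 nm) read 5 times over 30-s intervals, last minus first.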
Tau fibril ThT = qHTS for Inhibitors of Tau Fibril Formation, Thioflavin T Binding. recombinant tau K18 P301L, heparin-induced fibrillization, ThT fluorescence. AID 1460, 2008. Potency, µM (top dose mostly 57.4 µM), hits mostly inhibitors. actives 2.1% (n = 270,000). Microtubule-associated protein tau (Homo sapiens), P10636; also: nearly all actives have a fitted effect of over 55% in size
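Tau K18 P301L fragment (15 uM unlabeled plus 0.24 uM Alexa 594-labeled) in 100 mM sodium acetate pH 7 with compound, fibrillization induced by 20 uM heparin for 6 hr at 37 C. Thioflavin T (30 uM) added, fluorescence read after 1 hr (ex 450, em 510 nm).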
Tau fluor cs = Counterscreen qHTS for Inhibitors of Tau Fibril Formation, Fluorescence Polarization. tau K18 P301L Alexa594 fluorescence, heparin fibrillization. Potency, µM (titrated, usually from 57.7 µM). actives 0.93% (n = 280,000). AID 1463, 2008; also: nearly all actives have a fitted effect of over 55% in size
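Human tau K18 P301L (15 uM unlabeled, 0.24 uM Alexa 594-labeled) in 100 mM sodium acetate pH 7 with 20 uM heparin, 6 hr at 37 C. ThT 30 uM added, 1 hr ambient; Alexa 594 FP and total fluorescence read at 555/632 nm.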
ALDH1A1 block = qHTS Assay for Inhibitors of Aldehyde Dehydrogenase 1 (ALDH1A1) | Aldehyde dehydrogenase 1A1 (Homo sapiens), P00352 | Purified ALDH1A1, NADH fluorescence, propionaldehyde substrate | Potency, µM (titrated, usually from 75.3 µM), most hits filed as inhibitors | actives 7.3% (n = 220,000) | AID 1030, 2008; active = well fitted inhibition curve with a large enough effect, not every such curve was filed as active; inconclusive = small, poorly fitted or top-dose-only effect, or another doubt; inactive = no such curve, though single readings can be large or run the other way
NPSR antag = qHTS Assay for Antagonists of the Neuropeptide S Receptor: cAMP Signal Transduction; Q6W5P4; CHO-NPSR cells, cAMP TR-FRET, antagonist mode; Potency, µM (doses to about 38.3 µM), most hits filed as inhibitors; actives 1% (n = 220,000); AID 1461, 2008; also: nearly all actives have a fitted effect of over 50% in size
Target sequence (Q6W5P4 whole entry, looked up): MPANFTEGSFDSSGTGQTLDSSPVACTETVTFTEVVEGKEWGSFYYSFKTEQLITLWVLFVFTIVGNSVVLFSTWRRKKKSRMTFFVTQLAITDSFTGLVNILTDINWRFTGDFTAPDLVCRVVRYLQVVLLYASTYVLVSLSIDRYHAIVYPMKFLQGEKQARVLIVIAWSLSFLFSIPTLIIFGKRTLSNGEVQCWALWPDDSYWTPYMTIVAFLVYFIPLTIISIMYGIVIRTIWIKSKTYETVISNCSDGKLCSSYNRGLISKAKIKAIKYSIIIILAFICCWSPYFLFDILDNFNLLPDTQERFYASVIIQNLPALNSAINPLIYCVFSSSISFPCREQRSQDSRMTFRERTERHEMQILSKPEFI
Large screens that a line does not name were inactive; [ ] = dose if it differs, or a comment. Unless noted, calls follow the shape of the dose curve; as a rule, active = well fitted curve in the direction sought with a large enough effect; inconclusive = small, poorly fitted or top-dose-only effect, or another doubt; inactive = no such curve, though single readings can be large; an effect the other way counts as inactive or inconclusive.

O=c1[nH][nH]c(-c2ccccc2O)c1C(C[N+](=O)[O-])c1cccc(Cl)c1 (stereo unspecified)	Tau fibril ThT 25.1µM, Tau fluor cs inconclusive
O=C(CSc1nnc(NC(=O)c2ccco2)s1)Nc1ccc2c(c1)OCCO2	Tau fibril FP inconclusive (no result: HPGD inh)
COC1(c2ccccc2)NC(=S)NN=C1c1ccccc1 (stereo unspecified)	ALDH1A1 block 0.89µM
COc1ccc(-c2cc(=O)c3c(O)cc(O)c(-c4cc(-c5cc(=O)c6c(O)cc(O)cc6o5)ccc4OC)c3o2)cc1	Tau fibril FP 18µM (no result: NPSR antag)
CC1(C)CC(=O)C(Sc2nnc(-c3ccc(O)cc3)n2CC2CCCO2)C(=O)C1 (stereo unspecified)	ALDH1A1 block 19µM
C/C(NC1CCCCC1)=C(/C#N)C(=O)NCCN1CCOCC1	none
COC(=O)C1C(=O)c2c([nH]c(C(=O)OCC3CCCO3)c2C)CC1C (stereo unspecified)	ALDH1A1 block inconclusive, NPSR antag 13µM
O=C(O)c1ccc2c3c(cccc13)C(=O)N(c1ccccc1)C2=O	ALDH1A1 block inconclusive (no result: HPGD inh)
Cc1nn(-c2ccccc2)c(C)c1/C=N\N1CCN(c2ccc(Cl)cc2)CC1	Tau fibril ThT 8.9µM, Tau fluor cs inconclusive
O=C(Nc1ccc(N2CCOCC2)cc1)c1cc2ccccc2o1	Tau fibril ThT 5.6µM, ALDH1A1 block inconclusive
CC1CCCN(S(=O)(=O)Cc2ccc(Cl)cc2)C1 (stereo unspecified)	none
O=C1c2ccccc2C(=O)c2c1ccc(C(=O)O)c2-c1ccc2ccccc2c1	none (no result: Tau fibril FP, Tau fibril ThT, Tau fluor cs, NPSR antag)
COc1ccc2[nH]c(=O)c(CN(CC3CCCO3)C(=S)Nc3ccccc3)cc2c1 (stereo unspecified)	none (no result: HPGD inh)
Nc1ccc(N(S(=O)(=O)c2ccccc2)S(=O)(=O)c2ccccc2)c(Cl)c1	none (no result: Tau fibril FP, Tau fibril ThT, Tau fluor cs, NPSR antag)
COc1ccc(C(NC(=O)/C=C/c2ccco2)c2ccc(OC)c(OC)c2)cc1OC	Tau fibril FP inconclusive, Tau fibril ThT inconclusive, ALDH1A1 block inconclusive
COc1cc(-c2cc(=O)c3c(O)cc(O)cc3o2)ccc1O	Tau fibril ThT inconclusive, ALDH1A1 block inconclusive (no result: HPGD inh)
CCN(CC)S(=O)(=O)c1ccc(NC2c3ccccc3C(=O)N2c2ccc(C)cn2)cc1 (stereo unspecified)	ALDH1A1 block 18µM
C=CCc1cccc2cc(-c3nc4ccc(C(=O)O)cc4[nH]3)c(=O)oc12	Tau fibril ThT inconclusive (no result: HPGD inh, ALDH1A1 block, NPSR antag)
Cc1cc(=O)c2n(Cc3ccc(Cl)cc3)nc[n+]2[nH]1	ALDH1A1 block 20µM
C=CCn1c(COc2cccc(C)c2)nnc1SCC(=O)NC(=O)NCc1ccco1	ALDH1A1 block inconclusive
O=C1N=C(N2CCCCC2)S/C1=C/C1=Cc2ccccc2OC1	Tau fibril ThT inconclusive, ALDH1A1 block 28µM (no result: HPGD inh)
COc1ccc(CNC(=O)CCCN2C(=O)COc3ccc(C)cc32)cc1	none (no result: HPGD inh, ALDH1A1 block, NPSR antag)
CC(=O)NC1=C(NC2CCS(=O)(=O)C2)C(=O)c2ccccc2C1=O (stereo unspecified)	HPGD inh 11µM
COc1ccc(-c2cc(C)nc3c(-c4ccc(OC)c(OC)c4)c(C)nn23)cc1	Tau fibril FP inconclusive, Tau fibril ThT 10µM, Tau fluor cs 14µM[quencher] (no result: HPGD inh, ALDH1A1 block, NPSR antag)
CCCn1nnc(NC(=O)c2cc(Br)cc(Br)c2OC)n1	ALDH1A1 block 11µM (no result: HPGD inh)
COc1ccc(NC(=O)C2CCC(CNS(=O)(=O)c3cccs3)CC2)cc1OC (stereo unspecified)	Tau fibril ThT inconclusive, ALDH1A1 block 5µM (no result: HPGD inh)
CCn1cc(C2CC(=O)NC2=O)c2ccccc21 (stereo unspecified)	none (no result: HPGD inh, Tau fibril ThT, ALDH1A1 block)
Nc1ccc2c(c1)nc(Cc1ccccc1)n2CCO	none (no result: HPGD inh)
COC(=O)c1c(C)[nH]c(C(=O)/C=C/c2ccccc2F)c1C	Tau fibril ThT inconclusive (no result: HPGD inh, ALDH1A1 block)
Nc1cc(C(=O)O)c(N)c2c1C(=O)c1ccccc1C2=O	Tau fibril FP 20µM, Tau fibril ThT 4.5µM, Tau fluor cs inconclusive, NPSR antag 3.2µM (no result: HPGD inh, ALDH1A1 block)
O=C(COc1ccccc1O)Nc1ccccc1Cl	HPGD inh 18µM, ALDH1A1 block inconclusive
COc1ccc(OC)c(NC(=O)CCc2c(C)nn(-c3ccc(N4CCCC4)nn3)c2C)c1	Tau fibril ThT inconclusive (no result: HPGD inh, ALDH1A1 block, NPSR antag)
CC1(C)S[C@H]2C(NC(=O)[C@@H](N)c3ccc(O)cc3)C(=O)N2[C@@H]1C(=O)O (stereo partly specified)	none (no result: NPSR antag)
Cc1nc(NC2CCCCC2)c2nc(-c3ccccc3)n(C(C)CN(C)C)c2n1 (stereo unspecified)	ALDH1A1 block inconclusive (no result: NPSR antag)
CN1C(=O)CC(N2CCC(C(N)=O)CC2)C1=O (stereo unspecified)	none
CC(=O)C1=C(C)NC(SCC(=O)c2ccc(Cl)c(Cl)c2)=C(C#N)C1c1ccco1 (stereo unspecified)	HPGD inh 22.4µM, ALDH1A1 block 2.82µM, NPSR antag 10µM
Nc1c(S(N)(=O)=O)cc(S(N)(=O)=O)cc1S(N)(=O)=O	none (no result: Tau fibril FP, Tau fibril ThT, Tau fluor cs, NPSR antag)
O=C(c1cc2ccccc2o1)N1CCC(N2CCC(C(=O)N3CCCC3)CC2)CC1	none (no result: HPGD inh)
Cc1cc(C=C2C(=O)c3ccccc3C2=O)c(C)n1C	Tau fibril ThT 11µM, ALDH1A1 block inconclusive
CN(C)/C=C1/C=C(c2ccccc2)OC1=O	Tau fibril FP inconclusive, Tau fibril ThT 40µM, ALDH1A1 block inconclusive
Cc1cc(C)c2oc(-c3ccc(C)c(NC(=O)/C=C/c4ccco4)c3)nc2c1	none (no result: HPGD inh, ALDH1A1 block, NPSR antag)
O=[N+]([O-])c1cc(C(F)(F)F)ccc1N1CCC(O)CC1	Tau fibril ThT inconclusive, ALDH1A1 block 11µM (no result: HPGD inh)
